Results filed as inconclusive are left out. Calls of active or inactive are those of the source. Calls come from the whole dose curve; as a rule, active = well fitted activation curve with a large enough effect in the repeat runs; inconclusive = weak or mixed curves; inactive = flat fitted curve, though single readings scatter.
Experiment: qHTS assay for small molecule agonists of the antioxidant response element (ARE) signaling pathway measured by Nrf2-dependant transcriptional activity (AID 720636); for activation: % of control where 0% means no effect
Details: ARE-luc HepG2, Nrf2 luciferase reporter, 16 h; series mostly up to 92.4 µM; activation: at the top concentration
From the text: National Center for Advancing Translational Sciences [NCATS] NIH Chemical Genomics Center [NCGC] U.S. Environmental Protection Agency [EPA] National Institutes of Environmental Health Sciences [NIEHS] National Toxicology Program [NTP] Assay Overview: The antioxidant response element (ARE) signaling pathway plays an important role in the cellular anti-oxidant defense. Exposure to stressors which are exogenous like ionizing radiations, chemicals, U-V light, and endogenous like cell signaling, metabolic processes or inflammation, reactive oxygen species (ROS), can induce oxidative stress in the cells. Oxidative stress has been implicated in the pathogenesis of a variety of diseases ranging from cancer to neurodegeneration. ARE-luc HepG2 cell line (Simmons et al., Current Chemical Genomics, 5:1-12, 2011) has been used for identifying the chemicals that induce oxidative stress. The cell line has an Nrf2-responsive luciferase reporter gene that has been engineered to measure Nrf2-dependant transcriptional activity.
Assay Protocol Summary: For measuring ARE induction; 2,000 ARE-luc HepG2 cells in 5 uL of assay medium containing 1% dialyzed FBS per well were dispensed into white wall/solid bottom 1536-well plates using a Flying Reagent Dispenser (FRD) (Aurora Discovery). The assay plates were incubated for 6 hr at 37 C to allow cell attachment to the well bottom, followed by the transfer of 23 nL compound or DMSO vehicle by a pin tool (Kalypsys). The plates were incubated for 16 hr at 37 C and 5% CO2, followed by the addition of 5 uL of ONE-GloTM luciferase reagent (Promega) into each well using FRD. After 30 min room temperature incubation, plates were read on a ViewLux plate reader (PerkinElmer).
Potency is the fitted concentration of half-maximal effect.

Compound	Potency	activation
OCCOc1ccccc1	inactive	–
Nc1ccncc1	–	0.264% (inactive)
CNCC(O)c1ccc(O)cc1 (stereo unspecified)	–	0.679% (inactive)
C[C@H]1O[C@@H](O[C@H]2[C@@H](O)C[C@H](O[C@H]3[C@@H](O)C[C@H](O[C@H]4CC[C@@]5(C)[C@H](CC[C@@H]6[C@@H]5CC[C@]5(C)[C@@H](C7=CC(=O)OC7)CC[C@]65O)C4)O[C@@H]3C)O[C@@H]2C)C[C@H](O)[C@@H]1O	–	-1.2% (inactive)
Oc1ccccc1-c1ccccc1	inactive	–
Oc1ccc(Cl)cc1Cc1ccccc1	–	-0.479% (inactive)
CCOP(=S)(OCC)Oc1cc(C)nc(C(C)C)n1	inactive	–
CCCC(C)(COC(N)=O)COC(=O)NC(C)C (stereo unspecified)	inactive	–
C[C@@H]1O[C@@H](O[C@H]2C[C@@H](O)[C@]3(CO)[C@H]4[C@H](O)C[C@]5(C)[C@@H](C6=CC(=O)OC6)CC[C@]5(O)[C@@H]4CC[C@]3(O)C2)[C@H](O)[C@H](O)[C@H]1O	–	-1.99% (inactive)
C[C@]12CCC(=O)C(O)=C1CC[C@@H]1[C@@H]2CC[C@]2(C)C(=O)CC[C@@H]12	–	0.399% (inactive)
CC(C)(C)CC(C)(C)c1ccc(O)cc1	–	-0.208% (inactive)
Oc1cc(Cl)ccc1Oc1ccc(Cl)cc1Cl	–	-3.5% (inactive)
CN(C)CCC=C1c2ccccc2CCc2ccccc21	–	-3.15% (inactive)
c1ccc2c(c1)Nc1ccccc1S2	–	1.81% (inactive)
O=c1oc2ccccc2c(O)c1C(CC(O)c1ccc(-c2ccc(Br)cc2)cc1)c1ccccc1 (stereo unspecified)	–	-3.57% (inactive)
O=c1[nH]c2ccccc2n1C1CCN(CCCC(c2ccc(F)cc2)c2ccc(F)cc2)CC1	–	-4.81% (inactive)
NCC(O)c1ccc(O)cc1 (stereo unspecified)	–	0.665% (inactive)
C=C(C)[C@H]1Cc2c(ccc3c2O[C@@H]2COc4cc(OC)c(OC)cc4[C@@H]2C3=O)O1	–	-2.54% (inactive)
Cc1cc2c(C(C)C)c(O)c(O)c(C=O)c2c(O)c1-c1c(C)cc2c(C(C)C)c(O)c(O)c(C=O)c2c1O	–	-4.41% (inactive)
Clc1ccc(COC(Cn2ccnc2)c2ccc(Cl)cc2Cl)cc1 (stereo unspecified)	–	-3.31% (inactive)
Oc1cccc2cccnc12	42.2 µM (active)	–
